Bioassay records as filed in PubChem BioAssay.
Pf Dd2 growth – Plasmodium falciparum Dd2 growth inhibition | P. falciparum Dd2 growth, SYBR Green, 72 h | Potency, µM (series often up to 28.9 µM), usual class: inhibitors | 120,000 compounds, 4.3% hits | AID 1347417; active means well fitted inhibition curve with a large enough effect; further: nearly all actives have a fitted effect of over 65% in size
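Infected erythrocytes (Dd2, 0.3% parasitemia, 2.5% hematocrit final) are added to compound in RPMI-1640/Albumax II medium, grown 72 h at 37C in low oxygen, then lysed with saponin/Triton-X containing SYBR Green and read by fluorescence.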
Of the large screens only hits and unclear results are named; the others gave an inactive call; ! = repeats disagree. This is one part of a sample in which hits are shown more often than they occur.

CCOC(=O)C1=C(C)N=C2SC=C(CC(=O)NCC3CC3)N2C1c1cc(OC)ccc1OC (stereo not drawn)	none
CCN(CC)Cc1cnc2c(C(=O)Nc3ccc(C)cc3Cl)cnn2c1	none
Cc1noc(C)c1CC(=O)NC1CCc2nnc(C3CC3)n2CC1 (stereo not drawn)	none
COc1cccc(C(=O)N2CCOC[C@H](OC)C2)c1	none
COCCCNC(=O)N1CCC2(CC1)CN(Cc1ccc(OC)cc1)C2=O	none
CCCN1CCCC12Cc1ccccc1CN(C(=O)CCNC(C)=O)C2 (stereo not drawn)	none
CNC(=O)[C@@H]1C[C@H](Oc2ccccc2)CN1C(=O)C1(C)CCCCC1	none
CCOC(=O)c1c(C)[nH]c(C)c1S(=O)(=O)N1CCC(C(=O)N2CCN(c3cc(C)ccc3C)CC2)CC1	none
COc1ccc(CN2C[C@@H](F)[C@@H](OCc3nc4ncccc4[nH]3)C2)cc1	none
Cc1ccc(NC(=O)CC2Nc3ccccc3NC2=O)cc1C (stereo not drawn)	none
CN(C)C(=O)c1ccc(OC2CCN(C(=O)c3c(F)cccc3F)CC2)nc1	none
COc1ccc(NC(=O)CSc2nc3c([nH]c4ccccc43)c(=O)n2C)cc1	none
O=S(=O)(Cc1ccccc1)N1CCC(N2CC(OCC3CC3)C23CCOCC3)CC1 (stereo not drawn)	none
Cc1cn2nnc(C(=O)NC3CCN(Cc4ccccc4)CC3)c2c(=O)[nH]1	none
Cc1ccc(-n2ncc(C(=O)Nc3ccc4c(c3)OCCO4)c2C2CCN(C(=O)OC(C)(C)C)CC2)cc1	none
CSc1ccc(CNC(=O)C2CCN(C(=O)c3ncn4c3COC(c3ccccc3)C4)CC2)cc1 (stereo not drawn)	none
COc1cccc(C(=O)N2CCOc3ccc(CN4CCCCC4)cc3C2)c1	none
O=C(c1nc(-c2cccc(C(F)(F)F)c2)c2cnccn12)N1CCOCC1	none
Cc1ccc2nc(-c3ccccn3)c(Nc3ccc(F)cc3)n2c1	Pf Dd2 growth 4µM
O=C(NCCc1ccccn1)C1CN(S(=O)(=O)c2cccnc2)CC12CCCCC2 (stereo not drawn)	none
CCN1CCN(C(=O)CN2CC3CC(C2)[C@H]2CCCC(=O)N2C3)CC1 (stereo partly drawn)	none
Cc1cc(C)c(NC(=O)CSc2nc(-c3ccc(F)cc3)nc3c2Cc2c(CO)cnc(C)c2O3)c(C)c1	none
O=C(CCC[C@@H]1[C@H]2CCCN3CCC[C@@H](CN1C(=O)c1cc(F)cc(F)c1)[C@@H]23)NCc1ccccc1	none
CC1CCN(S(=O)(=O)c2ccc3nc(NCc4ccc(N(C)C)cc4)ccc3c2)CC1	Pf Dd2 growth 11µM
O=C(Nc1ccc(F)cc1)c1ccc(-n2cnnc2)cc1	none
CCOC1CCOC2(CCN(C(=O)c3ccn(CC)n3)CC2)C1 (stereo not drawn)	none
COCCNC(=O)CCCN1C(=O)COc2ccc(C(=O)COc3ccc(Cl)c(C)c3)cc21	none
COCCCNC(=O)CCCN1C(=O)COc2ccc(C(=O)COc3cc(C)ccc3C)cc21	none
COc1cccc(/C=C/c2nc3ccccc3c(=O)n2-c2ccc(C)c(C)c2)c1OC	none
CCN(CC)C(=O)[C@@H]1CCC[C@@H](NCc2cccc(OC)c2)CN(C)C(=O)C1	none
CC(C)NC(=O)[C@@H]1C[C@H](N)CN1S(=O)(=O)c1cccc2nsnc12	none
O=C1NCCOCCN(S(=O)(=O)c2cccc3nsnc23)[C@H]2CCC[C@@H]12	none
COCCN1C(=O)c2ccccc2C(C(=O)Nc2nncs2)C12CCCC2 (stereo not drawn)	none
Cc1nc(C)c(C(=O)NCC(=O)N2CCCCCCNC(=O)CC2c2ccccc2)s1 (stereo not drawn)	none
C[C@@H]1CN(C(=O)CCc2cnccn2)C[C@@]1(O)C1CC1	none
CC(C)CC(=O)N1CCC(N2C[C@H](O)C[C@H]2C(=O)NCc2cccnc2)CC1	none
CCCOc1ccc(-c2nn(-c3ccccc3)cc2C2NC(=O)NC(C)=C2C(=O)OC)cc1C (stereo not drawn)	Pf Dd2 growth 10µM
O=C(C1COc2ccccc2O1)N(Cc1cccnc1)c1nc2ccc(Cl)cc2s1 (stereo not drawn)	none
O=C1NCCCCCCN(Cc2ccncc2)[C@@H]2CN(S(=O)(=O)c3cccnc3)CC[C@@H]12	none
CCCCN1C(=O)[C@@H]2C[C@@H](O)CN2C2(CN(Cc3cccs3)C2)C1=O	none
CCn1ncc(N2CCCC(CC(=O)N3CCN(c4ccccc4)CC3)C2)cc1=O (stereo not drawn)	none
c1ccc2sc([C@H]3CCN(CC4CCCCC4)C3)nc2c1	Pf Dd2 growth 10µM
Cc1nn2c(c1-c1ccnn1C(C)C)N(C(=O)COc1ccccc1C(N)=O)CCC2	none
C[C@@H]1CN(C(=O)c2cnc3sccn3c2=O)C[C@@]1(O)C1CCC1	none
COc1ccc2[nH]c(C(=O)N3CCC4(CC3)CC(c3nc(C)no3)N(C)C4)cc2c1 (stereo not drawn)	Pf Dd2 growth 7.9µM
Cc1ccc(Cn2c(C3CCN(C(=O)c4cccc(Cl)c4)CC3)n[nH]c2=O)cc1	none
COCCN1C(=O)[C@H]2CN(Cc3cccc(C#N)c3)C[C@H]2C1=O	none
CCOC(=O)CCNC(=O)N1CCC(N2C(=O)C3(CCCCC3)C2c2ccncc2)CC1 (stereo not drawn)	none
CCCN1CCN(C(=O)Cn2ncc3c4ccccc4n(Cc4cccc(Cl)c4)c3c2=O)CC1	Pf Dd2 growth 11.2µM
CCSc1ncc(Cl)c(C(=O)Nc2cccc(Cl)c2)n1	none
Cc1ccc(N2CCC(NC(=O)CC(C)C)C2=O)cc1C (stereo not drawn)	none
CC(C)c1ccc(OCC(=O)c2ccc3c(c2)N(CCCC(=O)NCC2CC2)C(=O)CO3)cc1	none
COc1ccc(NC(=O)C2CCCN(c3cnccn3)C2)c(OC)c1 (stereo not drawn)	none
Cc1cc2c(cc1C)NC(CC(=O)Nc1ccccc1)C(=O)N2 (stereo not drawn)	none
CSc1cccc(NC(=O)O[C@@H]2CC[C@]3(C)C(CC[C@@H](O)[C@H]3CC(=O)N3CCCC3)[C@]2(C)CO)c1 (stereo partly drawn)	Pf Dd2 growth 5.01µM
O=C1CO[C@H]2CCN(CCCc3ccccc3)CC[C@@H]2N1Cc1ccccc1	Pf Dd2 growth 4µM
Cc1ccc(CN2CCCC23Cc2ccccc2CNC3=O)cc1 (stereo not drawn)	Pf Dd2 growth 10µM
CC(=O)c1cc(CN2CCC(c3nnc4n3CCCCC4)CC2)n(C)c1	none
O=C1COCCN1C1CCN(S(=O)(=O)c2cccc(C(F)(F)F)c2)CC1	none
CCOc1ccc(-c2noc(-c3nc(CC)no3)n2)cc1	none
CCn1cc(CN2CCN(C(=O)c3sccc3C)CC2)ccc1=O	none
O=C1Nc2ccccc2CC12CCN(Cc1ccsc1)CC2	Pf Dd2 growth 11µM
COc1ccccc1CN1COc2ccc3c(oc(=O)c4ccccc43)c2C1	Pf Dd2 growth 0.56µM
O=C1CCN(S(=O)(=O)c2cccc(F)c2)CCCC(CO)CCN1 (stereo not drawn)	none
CCOc1ccc2nc(N(Cc3cccnc3)C(C)=O)sc2c1	none
CCn1ccc(C(=O)N2CCCC2c2nc(C3CCOCC3)no2)n1 (stereo not drawn)	none
CCc1ccccc1S(=O)(=O)N1CCCC(Cn2c(C3CC3)nc3cccnc32)C1 (stereo not drawn)	none
CCCCCCNC(=O)Cc1csc2nc(C)c(-c3cc(C)n(-c4cccc(C)c4)n3)c(=O)n12	Pf Dd2 growth 2µM
COc1ccc(NC(=O)c2c(NCc3cccs3)sc3c2CCC(C)C3)c(OC)c1 (stereo not drawn)	Pf Dd2 growth 10µM
O=C(Cn1nc2c(cc1=O)CCCCC2)Nc1nc(-c2ccccn2)cs1	none
Cc1ccccc1CN1C(=O)c2ccccc2S(=O)c2ccc(C(=O)NCc3ccccc3)cc21 (stereo not drawn)	none
O=C(Nc1cccc(F)c1)c1cnc2c(c1)N(C(=O)Cc1cccc(C(F)(F)F)c1)CCC2	Pf Dd2 growth 11µM
COc1ccc(C(=O)NC2CCN(c3cc(C(F)(F)F)nc(C)n3)CC2)c(C)c1	none
